Marburg entry inh: qHTS for inhibitors of binding or entry into cells for Marburg Virus. Marburg virus pseudotyped entry inhibition, cell reporter. Potency, µM (highest dose often 37.8 µM), for inactives: top-dose activity change, negative = inhibition, most hits filed as inhibitors. 300,000 tested, 1.8% active; calls by dose curve; tested in HEK293 cells
Vaccinia Venus: qHTS for Stage-Specific Inhibitors of Vaccinia Orthopoxvirus: Venus Reporter Primary qHTS; AID 720580, 2013; Potency, µM (doses to about 36.5 µM), without a hit: top-dose activity change, negative = inhibition, actives largely listed as inhibitors; Vaccinia virus Venus reporter expression, fluorescence; 330,000 tested, 0.46% active; calls by dose curve; tested in A549 cells; further: nearly all actives have a fitted effect of over 30% in size
Lassa entry inh: qHTS for Inhibitors of binding or entry into cells for Lassa Virus; AID 540256, 2011; 300,000 tested, 1.2% active; Lassa virus pseudotype entry inhibition, cell reporter; Potency, µM (doses to about 37.9 µM), inactives show top-dose activity change, negative = inhibition, usual class: inhibitors; calls by dose curve; tested in HEK293 cells; further: nearly all actives have a fitted effect of over 50% in size
FMDV antiviral: High Throughput Screening for Foot and Mouth Disease Virus Antivirals; FMDV antiviral cell-based qHTS; Potency, µM (doses to about 57.9 µM), for the others: at the top dose activity change, negative = inhibition, usual class: inhibitors; 410,000 tested, 1.2% active; AID 1159524, 2015; calls by dose curve; tested in HEK293T cells; further: read-out not given here; nearly all actives have a fitted effect of over 45% in size
VACV mCherry inh: qHTS for Stage-Specific Inhibitors of Vaccinia Orthopoxvirus: mCherry Reporter Primary qHTS. AID 720579, 2013. Potency, µM (doses to about 36.5 µM), inactives show at the highest dose activity change, negative = inhibition, most hits filed as inhibitors. Vaccinia virus mCherry reporter infection, fluorescence. 310,000 tested, 0.63% active; calls by dose curve; tested in A549 cells; further: nearly all actives have a fitted effect of over 35% in size
Sm TGR block: qHTS Assay for the Inhibitors of Schistosoma Mansoni Peroxiredoxins; Schistosoma mansoni thioredoxin glutathione reductase (TGR), Q962Y6; purified TGR, DTNB reduction, TNB absorbance 405 nm; Potency, µM (highest dose often 114 µM), without a hit: at the highest dose activity change, negative = inhibition, hits mostly inhibitors; 360,000 tested, 3% active; AID 485364, 2010; active means well fitted inhibition curve with a large enough effect; inconclusive means small, poorly fitted or top-dose-only effect; inactive means no such curve, though single readings can be large or run the other way; further: nearly all actives have a fitted effect of over 60% in size
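TGR 20 nM + NADPH 100 uM (dispensed conc.), cpd preinc 15 min RT; start with NADPH (500 uM addition) then DTNB (15 mM addition). Kinetic TNB absorbance, 405 nm filter. Four-parameter Hill fit across titration.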
* hit, by the source's call; i = inactive; ? = inconclusive; · = no result given; ! = not confirmed by another sample; [ ] = dose if it differs, or a comment. A selection: hits, their analogues and other compounds. The true share with any hit is near 5.4%. On the % scale 0 is the no-effect control and ±100 the full control effect; potency means the concentration at half of the fitted maximal effect.

SMILES	Marburg entry inh	Vaccinia Venus	Lassa entry inh	FMDV antiviral	VACV mCherry inh	Sm TGR block
O=C(CSc1nnc2scc(-c3ccccc3)n12)Nc1nsc(-c2ccccc2)n1	21µM*!	·	-30%	32µM*	·	-5%
Cc1c(C(=O)NC(C)(C)C)sc2ncnc(NCCN(C)C)c12	·	-17%	·	-8%	-13%	·
COc1ccc(CNC(=O)C(c2ccc(C)cc2)N(Cc2cccs2)C(=O)c2ccc3c(c2)OCCO3)cc1 (configuration not stated)	12µM*	-26%	?	?	-18%	-7%
COc1ccc(CCNc2nc(-c3sc(N)nc3C)cs2)cc1OC	?	-24%	-20%	10µM*	·	-17%
CCn1cc(C(=O)NCc2ccco2)c(=O)c2cc(S(=O)(=O)N3CCc4ccccc4C3)ccc21	-10%	·	-21%	-9%	·	14µM*
Cn1c2ccccc2c2c(C(=O)N3CCN(c4cccc(Cl)c4)CC3)cn(C3CCCCC3)c(=O)c21	7.1µM*	-18%	?	-22%	-18%	1%
COc1ccc(N2CCN(C(=O)c3nc(SC)ncc3Cl)CC2)cc1	2%[46.1 µM]	1%	8%[46.1 µM]	-18%	-12%	-2%
O=C(Nc1ccc(Br)cc1)c1ccc(Cl)c(S(=O)(=O)N2CCCCCC2)c1	·	-23%	?	28µM*	?	13%
Cc1cccc(N(C(=O)CCC(=O)Nc2nccs2)C(C(=O)NC(C)(C)C)c2ccc(O)cc2)c1 (configuration not stated)	2.8µM*	-8%	?	-2%	i	·
CCCCN(CC)C(=O)c1cc2c(=O)n3ccccc3nc2n1C	·	-13%	-2%[46.1 µM]	20%	-15%	-20%
COC(=O)/C(=C1\OC(=O)C(c2ccccc2)C1=O)c1ccccc1 (configuration not stated)	·	-3%	·	45%	-2%	·
Cc1cccc(N2CCN(C(=O)C3CCN(S(=O)(=O)c4c(C)noc4/C=C/c4ccccc4F)CC3)CC2C)c1 (configuration not stated)	·	-9%[7.34 µM]	0%[46.1 µM]	-26%	-12%[7.34 µM]	2%
O=C(O)c1ccc(-n2c(O)c(/C=C3\C=Nc4ccccc43)c(=O)[nH]c2=O)cc1	-15%[46.1 µM]	2%	15%[46.1 µM]	-7%	-5%	?
CCOc1cc(CNc2ccc(N(C)C)cc2)cc(Br)c1OCC(=O)NC(C)(C)C	-10%	-15%	?	14µM*	·	-31%
NS(=O)(=O)c1ccc(NC(=S)Nc2ccc(F)c(F)c2)cc1	-12%	-3%	17%	-2%	-5%	25µM*
CSc1nnc(CCNC(=O)c2ccc(-c3cccc(F)c3)cc2)n1-c1ccc(F)cc1	·	-4%	·	0%	-16%	·
COc1ccc(/C=N/NC(=O)c2cc(-c3ccccc3)nc3ccccc23)cc1O	13µM*	1%	-23%[46.1 µM]	-13%	-21%	-11%
CCc1ccc(OCC2c3cc(OC)c(OC)cc3CCN2C(=O)Cc2ccc(OC)c(OC)c2)cc1 (configuration not stated)	·	?	?	-23%	35µM*	1%
Nc1c(N(Cc2ccco2)C(=O)COc2ccc(Cl)cc2)c(=O)[nH]c(=O)n1Cc1ccccc1	5%	-1%	4%	?	0%	·
O=C(CN1CCc2ccccc2C1)Nc1ccccc1N1CCCCCC1	18µM*	·	-29%	?	·	5%
O=[N+]([O-])c1c(NCCCO)cc(N2CCCCCC2)c2nonc12	?	-23%	-6%	-17%	?	11µM*
O=C(Nc1ccc(N2CCCCC2)cc1)c1ccc(F)cc1F	?	-9%	10µM*	-11%	-11%	0%
Cc1ccc(NC2=C(Cl)C(=O)OC2NC(=O)c2ccccc2)cc1 (configuration not stated)	1%	·	-3%	-25%	·	-8%
CCn1c(-c2ccccc2F)nc2cc(NC(C)=O)cc(C(=O)NC(c3ccccn3)C(F)(F)F)c21 (configuration not stated)	·	-29%	·	-10%	i	·
